# Six1-Eya2 blk: Six1/Eya2 interaction inhibition. Q15475+O00167. AlphaScreen GST-Six1/His-Eya2 binding, biochemical; active compounds read low. activity change, % (no concentration beside the values). actives 0.56% (n = 360,000); in the data active = activity change below about -65%; inconclusive = mostly about -30% to -63%
#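 Six1/Eya2 binding was read as AlphaScreen signal after compounds were pinned into GST-Six1 plus His-tagged Eya2 (5X stock 250/500 nM) in pH 8.0 Tris/NaCl/TCEP buffer, beads added, then incubated 1 h, 37 C, dark.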
# Eya2 phos inh: blocks the phosphatase activity of human Eya2; recombinant Eya2, OMFP fluorescence dephosphorylation (OMFP is methylfluorescein phosphate); Potency, µM (highest dose often 76.9 µM), inactives show at the top dose activity, negative = inhibition, most hits filed as inhibitors; actives 0.006% (n = 330,000); AID 488837; note: potency is the fitted concentration of half-maximal effect
# Target sequence (O00167 whole entry, looked up): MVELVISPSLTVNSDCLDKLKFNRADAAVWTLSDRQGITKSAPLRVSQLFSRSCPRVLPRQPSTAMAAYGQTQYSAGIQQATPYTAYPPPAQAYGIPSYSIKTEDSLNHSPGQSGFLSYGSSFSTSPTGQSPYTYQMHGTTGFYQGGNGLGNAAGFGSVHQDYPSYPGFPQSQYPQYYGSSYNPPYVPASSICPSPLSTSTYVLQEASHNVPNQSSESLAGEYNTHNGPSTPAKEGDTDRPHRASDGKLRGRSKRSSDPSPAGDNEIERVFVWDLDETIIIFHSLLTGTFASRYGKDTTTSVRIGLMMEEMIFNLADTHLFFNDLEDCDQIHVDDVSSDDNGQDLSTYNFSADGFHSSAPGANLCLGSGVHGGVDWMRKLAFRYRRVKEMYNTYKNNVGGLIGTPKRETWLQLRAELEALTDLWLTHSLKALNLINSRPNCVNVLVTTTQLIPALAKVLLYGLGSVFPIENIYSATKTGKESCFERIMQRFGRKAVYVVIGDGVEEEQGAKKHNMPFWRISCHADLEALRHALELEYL
#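 Eya2 (0.2 uM) preincubated 10 min at ambient with compound, then OMFP substrate added at 50 uM; 10 min reaction in 50 mM HEPES pH 7.5, 50 mM NaCl, 5 uM MgCl2, 0.05% BSA, 1 mM DTT. Fluorescence read at Ex 485/Em 525 nm.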
# L3MBTL1 block: blocks human L3MBTL1; Q9Y468; AlphaScreen L3MBTL1–H3K9me1 peptide binding; Potency, µM (titrated, usually from 57.1 µM), without a hit: top-dose activity, negative = inhibition, usual class: inhibitors; actives 0.66% (n = 230,000); AID 485360; note: potency is the fitted concentration of half-maximal effect; nearly all actives have a fitted effect of over 60% in size
#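 Read-out is AlphaScreen signal from streptavidin donor and nickel chelate acceptor beads (10 ug/mL final each) bridging L3MBTL1 (50 nM) and biotinylated K9-monomethylated H3(1-15) peptide (75 nM), after 30 min compound exposure at room temperature.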
# USP2a block: USP2a (human) protease inhibition | USP2 core, Ub-CHOP2 coupled fluorogenic reporter, 485/531 | Potency, µM (highest dose often 38.3 µM), for the others: at the highest dose activity change, negative = inhibition, hits mostly inhibitors | actives 0.01% (n = 330,000);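 note: potency is the fitted concentration of half-maximal effect; plate controls were DMSO wells for no effect and full inhibition by NEM control for full effect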
#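 Cell-free coupled assay: 10nM USP2 core preincubated 30min RT with compound in Tris-HCl pH 8.0/CaCl2/CHAPS buffer, then 25nM Ub-CHOP2 and 25nM reporter substrate; fluorescence (Ex 485/Em 531) read after 60min RT, normalized to NEM inhibition, concentration-response curves fitted.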
# CtBP-E1A blk: blocks the CtBP interaction with E1A; AlphaScreen GST-E1A/His-CtBP binding, 1536-well; active compounds read low; activity change, % (no concentration beside the values); actives 0.49% (n = 340,000); in the data active = activity change below about -65%; inconclusive = mostly about -30% to -63%
#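 Homogeneous bead-based format: GST-tagged E1A captured on glutathione donor beads, His-tagged CtBP on nickel acceptor beads; compounds precede bead addition by 2 h at 37 °C.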
# uPA surface inh: cell surface uPA generation inhibition | cell surface uPA generation assay, qHTS | Potency, µM (doses to about 38.3 µM), for inactives: at the highest dose activity change, negative = inhibition, usual class: inhibitors | actives 0.31% (n = 330,000) | AID 540303; active = well fitted inhibition curve with a large enough effect; inconclusive = small, poorly fitted or top-dose-only effect; inactive = no such curve, though single readings can be large or run the other way; tested in mouse RAW 264.7 cells; note: potency is the fitted concentration of half-maximal effect; nearly all actives have a fitted effect of over 55% in size
# The depositor's hits bear a star; ? = inconclusive; nt = no result given. Rows were chosen to be rich in hits. Some 1.2% of all compounds tested hit in one or more screens of this group. Unless noted, calls come from the whole dose curve; as a rule, active = well fitted curve in the direction sought with a large enough effect; inconclusive = small, poorly fitted or top-dose-only effect, or another doubt; inactive = no such curve, though single readings can be large; an effect the other way counts as inactive or inconclusive. Unless noted, % is set by controls: 0 for no effect and ±100 for the full control effect.
SMILES,Six1-Eya2 blk,Eya2 phos inh,L3MBTL1 block,USP2a block,CtBP-E1A blk,uPA surface inh
COc1cccc(/C=N/NC(=O)CNC(=O)COc2ccccc2)c1O,-83.0*,5.0%,-1.3%,4.8%,?,?
Cc1cccc(OCc2nnc(SCC(=O)Nc3nccs3)o2)c1,-94.4*,13.0%,-14.6%,2.1%,-93.1*,-20.7%
Clc1ccc2nncn2n1,-1.6,11.6%,4.8%,2.8%,nt,7.1%
COc1ccc(Cl)cc1S(=O)(=O)N(C)CC(=O)N1CCOCC1,-5.0,-6.1%,nt,1.8%,-20.0,4.9%
COCCN=c1scc(-c2ccco2)n1/N=C/c1ccc(O)c(O)c1O,-83.8*,-0.7%,1.41µM*,-8.9%,-78.7*,-3.7%
O=C(Cn1ccc(=O)[nH]c1=O)c1ccc([N+](=O)[O-])o1,1.9,nt,nt,nt,-7.7,nt
COc1ccc2[nH]c3c(Cl)ncnc3c2c1,-10.2,-6.9%,3.6%,-1.0%,-19.1,-6.1%
COC(=O)c1cc(C)nc2c1C(=O)C(=O)C=C2N1CCOCC1,-67.2*,-1.4%,nt,1.1%,-68.2*,-16.0%
Oc1c(C(c2ccccn2)N2CCCCC2)cc(Cl)c2cccnc12 (centres undefined),-92.3*,-1.0%,nt,4.9%,-93.2*,?
Cc1ccccc1NC(=O)OCc1ccccc1,7.3,-5.8%,11.2%,1.2%,5.3,-1.3%
CC(C)(C)c1cc(CCC(=O)NCCc2ccccn2)cc(C(C)(C)C)c1O,-21.9,-3.6%,nt,-0.6%,-0.1,-1.3%
O=C(CN1CCN(Cc2ccccc2)CC1)Nc1ccccc1-c1ccccc1,-8.3,-14.3%,-16.1%,-8.7%,0.0,6.8%
NC(=O)c1ccnc2c(O)cccc12,nt,5.2%,14.1µM*,0.2%,nt,3.1%
Cc1ccc2nc(-c3ccccn3)c(NC3CCCC3)n2c1,?,0.1%,-1.6%,3.5%,-73.3*,-2.3%
CC1OC(CC(=O)O)CC2=C1C(=O)c1c(O)cccc1C2=O (centres undefined),-88.7*,nt,nt,nt,1.2,-8.9%
COc1cc(/C=C(\C#N)c2nc3ccc(C)cc3[nH]2)cc([N+](=O)[O-])c1O,-72.8*,4.2%,?,-0.3%,-74.6*,3.0%
Cc1cc([N+](=O)[O-])nn1CCC(=O)Nc1nccs1,-10.7,-6.6%,-1.8%,0.3%,nt,-1.6%
O=C(Oc1cccc2cccnc12)c1ccc(N2C(=O)C3C4CCC(C4)C3C2=O)cc1 (centres undefined),-88.8*,-4.2%,-23.7%,1.6%,?,-0.6%
O=C(CCC1CCCCC1)Nc1nnc(C(F)(F)F)s1,5.1,0.7%,11.4%,-1.8%,-1.3,3.2%
Cc1c(-c2ccccc2)nc2ccccc2c1C(=O)Oc1ccc([N+](=O)[O-])cc1,-12.4,-11.9%,-5.0%,3.7%,-21.2,4.5%
CCC(C)(C)C1CCc2[nH]nc(C(=O)NC3CCCC3)c2C1 (centres undefined),34.1,-5.8%,7.9%,-1.0%,nt,-1.2%
COc1ccc(-n2ncc3c(N4CCCCC4)ncnc32)cc1,-8.1,-10.7%,37.9%,-0.2%,6.8,1.26µM*
O=C(NCCN1CCOCC1)c1c(O)nc2sccn2c1=O,3.8,-24.9%,-11.4%,2.6%,-3.5,2.2%
Cc1ccc(Nc2c(-c3ccccn3)nc3cccc(C)n23)cc1,-88.1*,-10.5%,nt,2.8%,-97.9*,-14.4%
COc1ccccc1CNC(=O)CSc1ccc(-c2cccs2)nn1,-5.7,1.8%,nt,-4.8%,6.4,0.4%
SMILES,Six1-Eya2 blk,Eya2 phos inh,L3MBTL1 block,USP2a block,CtBP-E1A blk,uPA surface inh
O=C1/C(=C\c2ccc(O)c(O)c2)C(c2ccccc2)=NN1c1ccccc1,-17.2,2.3%,14.1µM*,0.9%,3.8,-8.6%
Cc1ccccc1C(=O)NC(CC(C)C)C(=O)OCc1cc(=O)n2cc(Br)ccc2n1 (centres undefined),-3.7,2.7%,5.8%,3.7%,-4.8,3.5%
Cc1cc(C(=O)COC(=O)/C=C/c2cccc(Br)c2)c(C)n1C,?,-8.8%,-7.8%,1.0%,-65.9*,6.0%
COc1cc(/C=N/NC(=O)c2cccc([N+](=O)[O-])c2)cc(OC)c1O,-2.2,-8.5%,nt,-0.1%,nt,3.0%
Oc1cccc(/C=N/NC(=S)Nc2cccnc2)c1O,-90.6*,2.1%,3.98µM*,-0.5%,-94.7*,-2.3%
COc1ccc(C2=Nn3c([n+](C)c4ccccc43)SC2)cc1,-16.5,-4.4%,-7.2%,-1.5%,nt,3.55µM*
CNC(=O)c1c(NC(=O)C2=COCCO2)sc2c1CCC(C)C2 (centres undefined),0.8,5.5%,nt,-1.1%,14.2,?
O=C(CNC(=O)c1ccc2c(c1)OCCO2)N/N=C/c1ccc(O)cc1O,-77.5*,3.6%,-3.7%,0.1%,-90.4*,-6.2%
O=[N+]([O-])c1ccc(Sc2cccc3cccnc23)c([N+](=O)[O-])c1,-94.4*,16.2%,nt,2.6%,-97.9*,10µM*
O=C(COc1cccc([N+](=O)[O-])c1)N/N=C/c1ccco1,11.1,15.0%,-10.7%,-2.5%,nt,9.7%
O=C(O)c1ccccc1NC(c1ccccc1)c1ccc2cccnc2c1O (centres undefined),-84.4*,nt,nt,nt,-20.3,-8.5%
COc1cc([N+](=O)[O-])cc(/C=N/NC(=O)c2cc(-c3ccccc3)nc3ccccc23)c1O,?,-9.4%,-1.5%,1.2%,-87.9*,?
N=C1/C(=C\c2ccc(-c3ccc(C(=O)O)cc3)o2)C(=O)N=C2SC=C(c3ccccc3)N12,-6.8,-14.1%,nt,-10.4%,-13.6,-5.5%
CCc1c(C)nc2c(C#N)c[nH]n2c1=O,?,-4.5%,4.7%,-0.8%,-77.4*,2.2%
Cc1cc(=S)nc(-c2ccccn2)[nH]1,-84.9*,-2.6%,-6.6%,0.6%,-68.8*,-4.9%
Cc1ccc2ccc(C(Nc3ccccn3)c3ccccc3)c(O)c2n1 (centres undefined),-2.3,-5.2%,-11.7%,-2.2%,-5.2,?
O=C(O)c1cc(Br)ccn1,?,2.8%,nt,0.6%,-24.2,2.0%
O=S(=O)(O)c1cc(O)c(N=Nc2ccc(O)cc2O)c2ccccc12,-83.5*,nt,nt,nt,-93.5*,-7.4%
Clc1ccc(-c2ccc(SCc3ccccn3)nn2)cc1,-1.3,-3.9%,0.1%,0.9%,-0.5,-3.0%
Cc1cc(C(=O)COC(=O)c2cccnc2Cl)c(C)n1C,-13.5,7.2%,-3.9%,5.5%,-11.1,8.91µM*
O=c1[nH]nc(N2CCOCC2)c(=O)[nH]1,2.8,-7.0%,3.9%,0.0%,4.4,-0.7%
O=C(Nc1ccc(Cl)cn1)C1COc2ccccc2O1 (centres undefined),7.3,0.9%,-7.9%,2.9%,11.6,4.4%
O=C1[C@H]2CCCC[C@H]2C(=O)N1CCCCN1CCN(c2nsc3ccccc23)CC1,-17.2,nt,nt,nt,-2.8,-29.6%
Oc1cccc2c(-c3nn[nH]n3)ccnc12,nt,9.7%,-6.2%,-1.7%,nt,5.7%
COc1ccccc1C(=O)Nc1nc2cc3c(cc2s1)OCCO3,4.4,-14.6%,10.7%,-1.6%,0.2,2.82µM*
